Source: PubChem BioAssay (Tox21)
Records with an inconclusive call do not appear. Calls of active or inactive are those of the source. Unless noted, calls come from the whole dose curve; as a rule, active = well fitted curve in the direction sought with a large enough effect in the repeat runs; inconclusive = weak or mixed curves; inactive = no such curve, though single readings can be large; an effect the other way counts as inactive or inconclusive.

What was measured:
[1] = qHTS assay to identify small molecule agonists of the peroxisome proliferator-activated receptor delta (PPARd) signaling pathway - cell viability counter screen (AID 743211); note: nearly all actives have a fitted effect of over 55% in size
Method in brief: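 PPARd-bla HEK293H cells (3000/well) were pre-incubated 5 h at 37 C, then exposed to compound for 17 h at 37 C. After 2 h with LiveBLAzer substrate, CellTiter-Glo was added to the same wells; luminescence read after 30 min at room temperature.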

[2] = qHTS assay to identify small molecule antagonists of the peroxisome proliferator-activated receptor delta (PPARd) signaling pathway - cell viability counter screen (AID 743213); note: nearly all actives have a fitted effect of over 50% in size
Method in brief: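 Viability counter-screen, qHTS format: PPARd-bla HEK293H, L165041 300 nM final, 17 h compound exposure at 37 C, CellTiter-Glo luminescence after 30 min RT.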

[3] = target: Peroxisome proliferator-activated receptor delta (Homo sapiens) (UniProt Q03181); experiment: qHTS assay to identify small molecule antagonists of the peroxisome proliferator-activated receptor delta (PPARd) signaling pathway (AID 743215; active = well fitted inhibition curve with a large enough effect in the signal ratio in the repeat runs, not every such curve was filed as active; the % refers to the signal ratio;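 note: cells stimulated with agonist L165041 at 300 nM final during compound exposure; series mostly up to about 62 µM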)
Method in brief: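 Read-out is beta-lactamase FRET fluorescence, measured 2 h after substrate addition at room temperature. Beforehand, UAS-bla HEK293H cells carrying the PPARd reporter were exposed to compounds with L165041 at 300 nM final for 17 h at 37 C.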

[4] = qHTS assay to identify small molecule agonists of the farnesoid-X-receptor (FXR) signaling pathway - cell viability counter screen (AID 743218); note: nearly all actives have a fitted effect of over 45% in size
Method in brief: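 HEK 293T FXR-bla cells; 5 h pre-incubation, 16 h compound exposure at 37 C; LiveBLAzer substrate 2 h RT, then CellTiter-Glo 30 min RT, luminescence.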

[5] = qHTS assay to identify small molecule antagonists of the farnesoid-X-receptor (FXR) signaling pathway - cell viability counter screen (AID 743221; active = well fitted cell-killing curve with a large enough effect in the repeat runs, not every such curve was filed as active; note: nearly all actives have a fitted effect of over 50% in size)
Method in brief: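 GeneBLAzer FXR-UAS-bla HEK 293T cells, compound plus chenodeoxycholic acid (50 uM final), 16 h at 37 C. CellTiter-Glo added to the same wells after the beta-lactamase read; luminescence read after 30 min at room temperature as viability.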

[6] = target: Bile acid receptor (Homo sapiens) (UniProt Q96RI1); experiment: qHTS assay to identify small molecule antagonists of the farnesoid-X-receptor (FXR) signaling pathway (AID 743217; active = well fitted inhibition curve with a large enough effect in the signal ratio in the repeat runs, not every such curve was filed as active; the % refers to the signal ratio)
Method in brief: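 HEK 293T FXR-UAS-bla, 5000 cells/well; compound + CDCA 50 uM final; 16 h, 37 °C; B/G FRET substrate 2 h RT; fluorescence.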

[7] = target: Bile acid receptor (Homo sapiens) (UniProt Q96RI1); experiment: qHTS assay to identify small molecule agonists of the farnesoid-X-receptor (FXR) signaling pathway (AID 743220; active = well fitted activation curve with a large enough effect in the signal ratio in the repeat runs, not every such curve was filed as active; the % refers to the signal ratio)
Method in brief: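 Beta-lactamase reporter under UAS control in GeneBLAzer FXR HEK 293T cells (5000/well) measured with LiveBLAzer FRET substrate after 2 h at room temperature. Compound exposure lasted 16 h at 37C.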

[8] = target: Vitamin D3 receptor (Homo sapiens) (UniProt P11473); experiment: qHTS assay to identify small molecule agonists of the vitamin D receptor (VDR) signaling pathway (AID 743222; calls by dose curve)
Method in brief: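 VDR-bla cells, 2,000/well; 4 h preincubation 37C; cpd (DMSO) 16 h; LiveBLAzer B/G substrate 2 h RT; fluorescence intensity read.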

[9] = target: Vitamin D3 receptor (Homo sapiens) (UniProt P11473); experiment: qHTS assay to identify small molecule antagonists of the vitamin D receptor (VDR) signaling pathway (AID 743223; active = well fitted inhibition curve with a large enough effect in the signal ratio in the repeat runs, not every such curve was filed as active; the % refers to the signal ratio)
Method in brief: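 VDR-bla cells were treated with compound plus 3 nM final 1alpha,25-dihydroxyvitamin D3 for 16 h at 37C. Beta-lactamase reporter read by B/G FRET substrate fluorescence after 2 h at room temperature. qHTS format.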

Measured: Potency

Vitamin D3 receptor (Homo sapiens), sequence (P11473 whole entry, looked up): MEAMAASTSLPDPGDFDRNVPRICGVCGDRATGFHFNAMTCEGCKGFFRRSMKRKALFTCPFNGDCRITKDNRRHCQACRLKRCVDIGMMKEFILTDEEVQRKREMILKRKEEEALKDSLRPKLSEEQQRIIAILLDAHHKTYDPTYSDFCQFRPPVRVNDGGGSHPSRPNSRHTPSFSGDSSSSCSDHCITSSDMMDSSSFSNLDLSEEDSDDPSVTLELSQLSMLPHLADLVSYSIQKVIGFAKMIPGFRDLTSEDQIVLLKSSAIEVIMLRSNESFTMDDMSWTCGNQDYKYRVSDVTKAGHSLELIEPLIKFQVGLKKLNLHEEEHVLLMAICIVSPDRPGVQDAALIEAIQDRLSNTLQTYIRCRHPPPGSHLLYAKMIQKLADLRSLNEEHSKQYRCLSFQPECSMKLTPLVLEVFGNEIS
Peroxisome proliferator-activated receptor delta (Homo sapiens), sequence (Q03181 whole entry, looked up): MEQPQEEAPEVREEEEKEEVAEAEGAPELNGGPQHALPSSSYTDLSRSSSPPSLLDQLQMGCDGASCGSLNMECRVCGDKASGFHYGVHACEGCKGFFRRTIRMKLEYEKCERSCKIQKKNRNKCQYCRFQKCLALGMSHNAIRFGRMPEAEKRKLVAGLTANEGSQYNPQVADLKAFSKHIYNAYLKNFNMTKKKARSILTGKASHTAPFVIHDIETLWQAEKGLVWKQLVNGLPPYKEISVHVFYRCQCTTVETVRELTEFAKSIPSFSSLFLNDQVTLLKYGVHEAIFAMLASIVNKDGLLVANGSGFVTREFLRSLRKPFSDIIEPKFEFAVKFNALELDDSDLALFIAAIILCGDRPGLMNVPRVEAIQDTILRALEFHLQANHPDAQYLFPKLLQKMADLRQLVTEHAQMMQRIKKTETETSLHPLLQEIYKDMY
Bile acid receptor (Homo sapiens), sequence (Q96RI1 whole entry, looked up): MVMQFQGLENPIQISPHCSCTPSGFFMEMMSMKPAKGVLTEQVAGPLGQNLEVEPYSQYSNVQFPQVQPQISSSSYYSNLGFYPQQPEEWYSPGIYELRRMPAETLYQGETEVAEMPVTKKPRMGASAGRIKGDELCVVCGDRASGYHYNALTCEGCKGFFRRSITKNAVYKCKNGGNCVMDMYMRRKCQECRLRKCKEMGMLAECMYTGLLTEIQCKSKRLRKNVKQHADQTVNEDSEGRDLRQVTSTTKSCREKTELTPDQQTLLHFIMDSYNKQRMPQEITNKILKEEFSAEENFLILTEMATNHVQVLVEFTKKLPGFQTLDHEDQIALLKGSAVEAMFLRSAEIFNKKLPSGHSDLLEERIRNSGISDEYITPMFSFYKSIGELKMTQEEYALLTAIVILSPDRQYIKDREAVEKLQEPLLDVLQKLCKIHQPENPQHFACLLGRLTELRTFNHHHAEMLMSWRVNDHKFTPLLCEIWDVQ

CC(C)(C)C1CCCCC1=O (configuration not stated)
inactive: [1] | [2] | [3] | [4] | [5]

CCCCCCC
not listed: [3] | [8] | [9]
inactive: all other assays above

Cc1ncc(CO)c(CN)c1O
inactive: [1] | [2] | [3] | [4] | [8]

C=CCc1cc(OC)c(O)c(C(=O)NCCO)c1
not listed: [3] | [5]
inactive: all other assays above

Nc1ccc2ccccc2c1S(=O)(=O)O
not listed: [5] | [6] | [7]
inactive: all other assays above

CC(C)(C)c1ccc(OC(=O)c2ccccc2O)cc1
not listed: [3] | [5]
inactive: all other assays above

CN1[C@@H]2CC[C@H]1CC(OC(=O)c1c[nH]c3ccccc13)C2 (some centres not stated)
not listed: [4] | [8] | [9]
inactive: all other assays above

COc1cc(C)ccc1C(C)C
not listed: [5]
inactive: all other assays above

Cc1c(-c2ccccc2)oc2c(C(=O)OCCN3CCCCC3)cccc2c1=O
inactive: [1] | [2] | [3] | [4] | [9]

Cc1onc(-c2ccccc2)c1C(=O)Cl
not listed: [3] | [5] | [9]
inactive: all other assays above

CC1=CC(=O)CC(C)(C)C1=O
not listed: [6] | [7]
inactive: all other assays above

CCOC(=O)C(Br)c1ccccc1 (configuration not stated)
inactive: [1] | [2] | [3] | [4] | [5]

FC(F)(F)c1ccccc1
not listed: [6] | [7]
inactive: all other assays above

Cc1nnc(SCC2=C(C(=O)O)N3C(=O)[C@@H](NC(=O)Cn4cnnn4)[C@H]3SC2)s1
inactive: [1] | [2] | [3] | [4] | [5]

COC(=O)c1ccc(OC)cc1
not listed: [3] | [5] | [9]
inactive: all other assays above

Cc1ccc([N+](=O)[O-])cc1Cl
not listed: [5] | [8]
inactive: all other assays above

Oc1ccccc1F
not listed: [3]
inactive: all other assays above

COc1ccccc1N1CCN(CCCNc2cc(=O)n(C)c(=O)n2C)CC1
not listed: [4] | [6] | [7]
inactive: all other assays above

CC(C)(C)c1cccc(O)c1
not listed: [6] | [7] | [8]
inactive: all other assays above

CC1(C)C(=O)N(Cl)C(=O)N1Br
inactive: [1] | [2] | [6] | [4] | [7]

O=Cc1ccc(F)c(Br)c1
not listed: [6] | [7]
inactive: all other assays above

Cc1cc2c(s1)Nc1ccccc1N=C2N1CCN(C)CC1
not listed: [5] | [6] | [7]
inactive: all other assays above

O=c1[nH]c(=O)n([C@H]2C[C@H](O)[C@@H](CO)O2)cc1C(F)(F)F
not listed: [6] | [8]
inactive: all other assays above

CC1=C2[C@H](/C=C(\C)C(=O)O)CC[C@@H](C)[C@H]2CC1
not listed: [3] | [8] | [9]
inactive: all other assays above

OCc1c2ccccc2cc2ccccc12
not listed: [6] | [7]
inactive: all other assays above

Nc1ccc(Oc2ccc(N)c(N)c2)cc1
not listed: [6]
inactive: all other assays above

O=c1oc2c(O)c(O)cc3c(=O)oc4c(O)c(O)cc1c4c23
not listed: [3]
inactive: all other assays above

CC(C)OC(C)C
not listed: [6] | [7]
inactive: all other assays above

CC(=O)OC(C)OC(C)=O
not listed: [5]
inactive: all other assays above

C1CCOC1
not listed: [3]
inactive: all other assays above

OCCN(CCO)c1ccccc1
not listed: [3]
inactive: all other assays above

O=C(CCCl)NCc1ccccc1
inactive: [1] | [2] | [3] | [5] | [9]

O=C1C=CC(=O)O1
inactive: all assays above

Cc1cc(NS(=O)(=O)c2ccc(N)cc2)nc(C)n1
inactive: [1] | [2] | [3] | [4]

CCCCCCOc1ccc(N)cc1
not listed: [3] | [4] | [6]
inactive: all other assays above

C=CCCCCCCCCO
inactive: [1] | [2] | [4] | [5]

CCCCCCn1c(=O)c2c(ncn2C)n(C)c1=O
inactive: [1] | [2] | [4]

OCCN(CCO)CCN(CCO)CCO
not listed: [3] | [6] | [7]
inactive: all other assays above

O=C1CCN(c2ccccc2)N1
inactive: [1] | [2] | [6] | [7] | [5]

CCCCNc1cc(C(=O)O)cc(S(N)(=O)=O)c1Oc1ccccc1
not listed: [3] | [6] | [7]
inactive: all other assays above

COc1ccc(S(=O)(=O)Nc2nnc(CC(C)C)s2)cc1
inactive: [1] | [2] | [5]

O=C1CCCCCCCCCCC(=O)OCCO1
not listed: [3] | [6] | [7]
inactive: all other assays above

CC(C)=CCCC(C)CCOC=O (configuration not stated)
not listed: [2] | [8] | [9]
inactive: all other assays above

CCCCCOc1ccc(C2SC(=O)NC2=O)cc1OCC (configuration not stated)
inactive: [1] | [2] | [4] | [5] | [9]

Cc1ccc(C(C)C)cc1O
inactive: [1] | [2] | [4] | [5] | [8]

OCc1ccccc1O
not listed: [3] | [7]
inactive: all other assays above

CCOc1ccc(OCC)c(Cl)c1
inactive: [1] | [2] | [6] | [7] | [5]

CCOc1ccccc1N
inactive: [1] | [2] | [4] | [8] | [9]

C=CC1CO1 (configuration not stated)
inactive: [1] | [2] | [4] | [5]

O=C(O)CN(CCN(CC(=O)O)CC(=O)O)CCN(CC(=O)O)CC(=O)O
inactive: [1] | [2] | [4] | [5] | [8]
